Records with an inconclusive call do not appear. Where a call stands in place of a potency, no number is given. Calls of active or inactive are those of the source. The call rests on the fitted dose curve; in most records, active means well fitted activation curve with a large enough effect in the signal ratio in the repeat runs (not every such curve was filed as active); inconclusive means weak or mixed curves; inactive means flat fitted curve, though single readings scatter; the % refers to the signal ratio.
Potency means the concentration at half of the fitted maximal effect.

The assay can be described thus: qHTS assay to identify small molecule agonists of H2AX (AID 1224845). The note with it: CHO-K1 phospho-H2AX Ser139 HTRF, 3 h; series mostly up to 154 µM. The source says: National Center for Advancing Translational Sciences [NCATS]
NIH Chemical Genomics Center [NCGC]
U.S. Environmental Protection Agency [EPA]
National Institutes of Environmental Health Sciences [NIEHS]
National Toxicology Program [NTP]
U.S. Food and Drug Administration [FDA]
HTRF phospho-H2AX (Ser139) assay (Cisbio Bioassays, US) enables the quantitative detection of the histone variant H2AX when phosphorylated on serine 139. When double-stranded DNA breaks, either by ionizing radiation or endogenous physiological processes, H2AX becomes phosphorylated at Ser139. This phospho-Ser139 serves as a sensitive biomarker for the detection of such breaks, localizing the site of DNA repair. So, HTRF phospho-H2AX Ser139 is a pertinent assay to study genome stability, the cell cycle, DNA repair, and it serves as a biomarker for cancer, and to understand aging. Wild type CHO-K1 cells were used to identify the inducers of Phospho-H2AX Ser 139 from the Tox21 10K compound collections.
Tox21 Assay Protocol Summary:
The CHO-K1 cells suspended in culture medium containing 10% FBS were dispensed at 1000 cells/ 3 ul/well in 1536-well white wall/solid bottom plates (Greiner Bio-One North America, NC) using a Multidrop Combi (Thermo Fisher Scientific Inc., Waltham, MA). After the assay plates were incubated at 37C overnight, 23 nl of compounds at 15 concentrations (from 5-48 columns) or positive control (from 1 to 4 columns) were transferred to the assay plates using a Pintool station (Wako, San Diego, CA) into each well resulting in a final DMSO concentration of 0.76%. After 3hr incubation at 37C, 1 uL/well Supplemented Lysis buffer (diluted 100 fold blocking reagent in lysis buffer) (HTRF Phospho-H2A.X (S139) Assay kit from Cisbio US Inc., Bedford, MA) was added using a Flying Reagent Dispenser (FRD) (Aurora Discovery, CA). After 10sec spin at 1000 rpm in a plate centrifuge, the assay plates were incubated at room temperature for 30 min. Then followed by the addition of 1 uL/well detection buffer (containing a mixture of two antibodies, one labeled with cryptate, Anti pH2AX (S139)-K and another labeled with d2, Anti H2AX-d2) using FRD. After incubation at room temperature for 24 hr, the time resolved fluorescence at excitation 320 nm and emissions at 665 nm and 620 nm was measured using an Envision plate reader (PerkinElmer, Waltham, MA).
For `CCOc1ccc(N)cc1`, the Potency result was “inactive”.
For `CC(C)CCCCCCOC(=O)c1ccccc1C(=O)OCCCCCCC(C)C`, the Potency result is “inactive”.
As for `Cc1cccc(N)c1`, the Potency entry was “inactive”.
Turning to `CC(C)c1cccc(C(C)C)c1O`, the Potency result is “inactive”.
With `CCOC(=O)CC(SP(=O)(OC)OC)C(=O)OCC` (stereo not given), the Potency entry is “inactive”.
In the case of `O=C(O)c1cc(Oc2ccc(C(F)(F)F)cc2Cl)ccc1[N+](=O)[O-]` it was “inactive”; in that of `CN(C)C(=O)Nc1cccc(C(F)(F)F)c1`, “inactive”.
As for `N#CN=C(N)N`, the Potency entry was “inactive”.
Consider `C=C(C)C(=O)OCC(CC)CCCC` (stereo not given), for which the Potency entry was “inactive”.
In the case of `Cl/C=C/Cl`, the Potency entry is “inactive”.
In the case of `O=[N+]([O-])c1ccc(Cl)c(Cl)c1` it was “inactive”.
`C=CC(=O)OCC(CC)CCCC` (stereo not given): the Potency result was “inactive”.
Consider `COC(C)(C)CCCC(C)C/C=C/C(C)=C/C(=O)OC(C)C` (stereo not given), for which the Potency result is “inactive”.
As to `Oc1ccc(Cl)cc1`, the Potency entry was “inactive”.
In the case of `CC12CC1(C)C(=O)N(c1cc(Cl)cc(Cl)c1)C2=O` (stereo not given) it was “inactive”; in that of `NNc1ccccc1`, “inactive”.
Take `O=[N+]([O-])c1ccc(Cl)cc1`: the Potency result was “inactive”.
Turning to `C=CCN=C=S`, the Potency result is “inactive”.
In the case of `CN(C)C(=O)Cl`, the Potency result was “inactive”.
In the case of `[N-]=[N+]=CC(=O)OC[C@H](N)C(=O)O`, the Potency result is “inactive”.
Turning to `O=C(O)CCCc1ccc(N(CCCl)CCCl)cc1`, the Potency is 56.9 µM (active).
On to `Cc1ccc(O)c(C)c1`, for which the Potency result is “inactive”.
Turning to `CC(=O)C1CCOC1=O` (stereo not given), the Potency entry was “inactive”.
In the case of `C=CC(=O)OCCCCCC(C)C`, the Potency entry is “inactive”.
Take `Oc1c(Br)cc(Br)cc1Br`: the Potency entry is “inactive”.
In the case of `CC(=O)/C=C/c1ccccc1` it was “inactive”.
Regarding `Cl[C@H]1OCCO[C@@H]1Cl`, the Potency entry is “inactive”.
For `CCOP(=S)(OCC)Oc1ccc([N+](=O)[O-])cc1`, the Potency entry was “inactive”.
Regarding `CNc1cnn(-c2cccc(C(F)(F)F)c2)c(=O)c1Cl`, the Potency result was “inactive”.
With `Nc1ccc([As](=O)(O)O)cc1`, the Potency entry was “inactive”.
As for `N#Cc1cccc(C#N)c1`, the Potency entry is “inactive”.
On to `OCc1ccco1`, for which the Potency result is “inactive”.
The result for `COc1nc(NC(C)C)nc(NC(C)C)n1` reads “inactive”; that for `Clc1cnc(Oc2ccc(Oc3ncc(Cl)cc3Cl)cc2)c(Cl)c1`, “inactive”.
The result for `Nc1cccc(Cl)c1` reads “inactive”.
Turning to `CCSC(=O)N1CCCCCC1`, the Potency result was “inactive”.
With `ClCCOCCCl`, the Potency entry is “inactive”.
Consider `C/C=C/c1ccc2c(c1)OCO2`, for which the Potency entry is “inactive”.
Turning to `c1ccc2c(c1)CCCC2`, the Potency result was “inactive”.
On to `Cc1ccccc1N`, for which the Potency entry is “inactive”.

These data come from PubChem BioAssay (Tox21).
